{"source": "ChEMBL document CHEMBL1157539", "about": "“Thousands of chemical starting points for antimalarial lead identification” (Nature, 2010)", "note": "In all, about 13,000 compounds were measured (“IFI”: median about 4, highest 2% from about 17 on). Shown is part of a subset that was picked to be rich in the highest values.", "data": [{"test": "GSK_TCMDC: Inhibition Frequency Index (IFI). The number of non-kinase HTS assays where a compound showed > 50 % inhibition, expressed as a percentage of the number of such assays in which the compound was tested", "type": "functional", "units": {"IFI": "%"}, "values": [{"compound": "COc1ccc(OCCCON2C(=N)N=C(N)NC2(C)C)cc1", "IFI": 2.88}, {"compound": "CC1(C)N=C(N)N=C(N)N1OCCCc1ccccc1", "IFI": 4.35}, {"compound": "CC(CCON1C(N)=NC(N)=NC1(C)C)c1ccc(Cl)c(Cl)c1", "note": "(centres undefined)", "IFI": 7.09}, {"compound": "CCCCCCC1(C)N=C(N)N=C(N)C1c1ccc(Cl)c(Cl)c1", "note": "(centres undefined)", "IFI": 2.78}, {"compound": "COc1ccc2ncc(F)c(CCN3CC(O)C(CNCc4ccccc4)C3)c2n1", "note": "(centres undefined)", "IFI": 2.94}, {"compound": "CC(C)Cc1cn(-c2nc(-c3nc4ccccc4[nH]3)cs2)c2cc(Cl)ccc12", "IFI": 1.18}, {"compound": "COc1c(Br)cc(Br)cc1-c1ccc(CN2CC3CCC2CC3)[nH]1", "IFI": 21.1}, {"compound": "COc1ccc2ccccc2c1CNCCCCCCNCc1c(OC)ccc2ccccc12", "IFI": 9.93}, {"compound": "CN(C)Cc1cccc(-c2cc3c(-c4cnn(C)c4)c(Cl)cnc3[nH]2)c1", "IFI": 22.2}, {"compound": "CC(C)(C)c1ccc(C(=O)Nc2ccc3nc4c(c(N)c3c2)CCCC4)cc1", "IFI": 4.9}, {"compound": "Cc1nc(Nc2ccc(F)cc2)nc(N2CCc3cc(O)ccc3C2C)c1C", "note": "(centres undefined)", "IFI": 8.63}, {"compound": "Nc1cccc(-c2ccc3ccnc(N)c3c2)c1", "IFI": 5.56}, {"compound": "Fc1ccc2c(NN=Cc3ccc(Cl)cc3)ccnc2c1", "IFI": 0.74}, {"compound": "CN(C)c1c(CNCCCCCCNCc2ccc3ccccc3c2N(C)C)ccc2ccccc12", "IFI": 15.7}, {"compound": "CC(Oc1cc(-n2cnc3ccc(NC(=O)CCN4CCCCC4)cc32)sc1C(N)=O)c1ccccc1Cl", "note": "(centres undefined)", "IFI": 9.35}, {"compound": "CC(C)(C)c1ccc(C(=O)NC2CCC(CCN3CCc4ccc(S(C)(=O)=O)cc4CC3)CC2)cc1C(F)(F)F", "note": "(centres undefined)", "IFI": 21.6}, {"compound": "Oc1c(CN2CCC(Cc3ccccc3)CC2)cc(Cl)c2cccnc12", "IFI": 18.8}, {"compound": "Cc1cc(-c2cccc(CNC3CCN(C)CC3)c2)ccc1S(=O)(=O)NC1CCC1", "IFI": 7.48}, {"compound": "N=C(N)Nc1nccc(NCc2ccccc2)n1", "IFI": 5.3}, {"compound": "Nc1cc(/C=C/c2ccc([N+](=O)[O-])s2)nc2ccccc12", "IFI": 19.2}, {"compound": "N#Cc1cc(C(=O)c2cc(Br)ccc2O)cn(C2CCCCC2)c1=O", "IFI": 2.78}, {"compound": "CC(C)Oc1cc(-c2ccc(S(C)(=O)=O)cc2)nc(N(Cc2cccc(F)c2F)Cc2cccc(F)c2F)n1", "IFI": 0}, {"compound": "CCCc1cccc(OC)c1OCCCON1C(N)=NC(N)=NC1(C)C", "IFI": 4.51}, {"compound": "O=C(Nc1cccc([N+](=O)[O-])c1)Nc1ccc(Cl)c(C(F)(F)F)c1", "IFI": 10}, {"compound": "OC(CNc1ccnc(Nc2ccc(Cl)cc2)n1)c1ccccc1C(F)(F)F", "note": "(centres undefined)", "IFI": 14.4}, {"compound": "OC(CNc1ccnc(Nc2cccc(Cl)c2)n1)c1ccccc1C(F)(F)F", "note": "(centres undefined)", "IFI": 20.4}, {"compound": "O=[N+]([O-])c1cccc(C(Nc2ccccn2)c2ccc3cccnc3c2O)c1", "note": "(centres undefined)", "IFI": 8.74}, {"compound": "CC1(C)C(=O)Nc2ccc3c(c21)CC1SC(=O)NN=C31", "note": "(centres undefined)", "IFI": 2.22}, {"compound": "CC(C)N1CCN(C(CN2CCN(CCCOc3ccc4ccccc4c3)CC2)c2ccc(F)cc2)CC1", "note": "(centres undefined)", "IFI": 9.85}, {"compound": "CCCCCCCNCc1c(O)ccc2c(CNCCCCCCC)c(O)ccc12", "IFI": 13.6}, {"compound": "COc1c(CNCCCCCCNCc2c(OC)c(OC)c3ccccc3c2OC)c(OC)c2ccccc2c1OC", "IFI": 21.3}, {"compound": "COc1ccc2nccc([C@@H](O)CN3CCC(NCc4ccc5nc[nH]c(=O)c5c4)CC3)c2c1", "IFI": 0}, {"compound": "Cc1cc(SC(C)(C)C)cc2c(Cl)c(C(N)=O)cnc12", "IFI": 32.5}, {"compound": "Cc1ccc(NC(=O)c2ccc(Cl)cc2)cc1-c1ccc(C(=O)Nc2ccncc2)cc1", "IFI": 15.5}, {"compound": "Fc1ccc2[nH]c(-c3ccc(-c4cccc(CN5CCN(c6ccncc6)CC5)c4)cc3)nc2c1", "IFI": 18.1}, {"compound": "O=S(=O)(Nc1cc2c(cc1OCCCN1CCCCC1)CCNCC2)c1ccc(-c2ccc(Cl)cc2)cc1", "IFI": 11.9}, {"compound": "CCCCc1cc(O)c2c(c1)OC(C)(C)C=C2C1=CCN(Cc2ccccc2)CC1", "IFI": 1.43}, {"compound": "CCc1ccc(CN2CCC(CNC(=O)c3cc(-c4cccc(C(F)(F)F)c4)cs3)C2)cc1", "note": "(centres undefined)", "IFI": 14}, {"compound": "COC(=O)c1ccc2nc(-c3cc(-c4cccc(-c5ccccc5)c4)cnc3N)[nH]c2c1", "IFI": 2.94}, {"compound": "Cc1ccc(NC(=O)c2ccc(N3CCN(c4ccncc4)CC3)cc2)cc1F", "IFI": 6.9}, {"compound": "FC(F)(F)COc1c(CNCCCCCCNCc2ccc3ccccc3c2OCC(F)(F)F)ccc2ccccc12", "IFI": 14.9}, {"compound": "FC(F)(F)c1cccc(CCNc2nccc(NCc3ccccc3Cl)n2)c1", "IFI": 8}, {"compound": "FC(F)(F)COc1ccc2ccccc2c1CNCCCCCCNCc1c(OCC(F)(F)F)ccc2ccccc12", "IFI": 14.9}, {"compound": "CCCCNC(=N)Nc1ccc(OCCCOc2ccc(NC(=N)NCCCC)cc2)cc1", "IFI": 2.99}, {"compound": "CC(Cc1ccc(OCCN2CCN(c3cccc(Cl)c3)CC2)cc1)NCC(O)c1cccc(C(F)(F)F)c1", "note": "(centres undefined)", "IFI": 17.2}, {"compound": "Clc1ccc(OCCC2CCN(CCCCCCN3CCCCC3)CC2)cc1Cl", "IFI": 9.87}, {"compound": "O=S(=O)(Nc1cccc(CCN2CCCCC2CCN2CCCC2)c1)c1ccc(-c2ccccc2)cc1", "note": "(centres undefined)", "IFI": 14.5}, {"compound": "CC(C)c1ccc(C=CC(=O)N2CCC(CCN3CCC(c4c[nH]c5ccccc45)CC3)CC2)cc1", "IFI": 7.19}, {"compound": "Cc1ccc2[nH]c(NC#N)nc2c1", "IFI": 0}, {"compound": "COc1ccccc1C1CCN(C2CCC(NC(=O)/C=C/c3cc(F)cc(C(F)(F)F)c3)CC2)CC1", "note": "(centres undefined)", "IFI": 11.5}, {"compound": "Cc1cc(=NN=Cc2ccccc2F)c2cc(F)ccc2[nH]1", "IFI": 0}, {"compound": "COc1ccc(NCCCNc2ccnc3ccccc23)cc1", "IFI": 17.5}, {"compound": "CCOC(=O)c1ccc(NC(=O)Nc2ccc(-c3cccc(-c4nc5cc(F)ccc5[nH]4)c3)cc2)cc1", "IFI": 4.95}, {"compound": "O=C(Nc1cccc(C(F)(F)F)c1)Nc1ccc2nonc2c1", "IFI": 22.5}, {"compound": "CCCN(Cc1ccc(C)cc1)Cc1cc(=O)c2cc(Cl)ccc2[nH]1", "IFI": 9.09}, {"compound": "COc1cccc(Nc2nccc(-c3c(-c4cccc(NC(=O)c5c(F)cccc5F)c4)nn4ccccc34)n2)c1", "IFI": 4.39}, {"compound": "CON=Cc1sc(CNCCCN=c2cc(O)c3ccccc3[nH]2)c(C)c1Br", "IFI": 6.52}, {"compound": "O=C(Nc1cccc(Cl)c1)c1cnc(N2CCN(c3ccncc3)CC2)c(Cl)c1", "IFI": 16.7}, {"compound": "COc1cc(C(=O)N2CCOC(CCN3CCC[C@H]3C(=O)Nc3ccccc3)(c3ccc(Cl)c(Cl)c3)C2)cc(OC)c1OC", "note": "(some centres undefined)", "IFI": 4.83}, {"compound": "O=C(/C=C/c1ccc(Cl)c(Cl)c1)NCCCCCN1CCCC(CCCNC(=O)Nc2ccc(C(F)(F)F)cc2)C1", "note": "(centres undefined)", "IFI": 11.3}, {"compound": "Cc1ccccc1CN1CCCN(Cc2ccc(C(=O)Nc3ccc(C(C)(C)C)cc3)cc2)CC1", "IFI": 18.4}, {"compound": "COc1cc2ccccc2cc1CCNCCCCNCCc1cc2ccccc2cc1OC", "IFI": 14.8}, {"compound": "COc1c(OC)c(OC)c2ccccc2c1CNCCCCCCNCc1c(OC)c(OC)c(OC)c2ccccc12", "IFI": 14.8}, {"compound": "Nc1nccc2ccc(-c3cccc(O)c3)cc12", "IFI": 7.14}, {"compound": "COC(=O)C(c1ccc(NC(=O)[C@H](CC(C)C)NC(=O)OC(C)(C)C)cc1)c1ccc(NC(=O)[C@H](CC(C)C)NC(=O)OC(C)(C)C)cc1", "IFI": 0}, {"compound": "COc1c(C2CCN(CCCCNC(=O)c3ccc(-c4ccc(Cl)cc4)c(O)c3)CC2)ccc2c1CCCC2", "IFI": 9.09}, {"compound": "Cc1ccccc1CCNC(=O)c1ccc(N2CCN(c3ccncc3)CC2)nc1", "IFI": 2.08}, {"compound": "CN(C)c1ccc(NC2=NC(N)=NC(C)(C)N2)cc1", "IFI": 1.82}, {"compound": "CN(C)CCNc1ncnc2c1[nH]c1ccc(Cl)cc12", "IFI": 0}, {"compound": "O=C(/C=C/c1ccc(C(F)(F)F)cc1)NCCCCCN1CCN(C(=O)Nc2ccc(Cl)c(Cl)c2)CC1", "IFI": 13.7}, {"compound": "Cc1c(Cn2nc(Cl)c(N3CCNCC3)cc2=O)cccc1NC(=O)Nc1ccc(-c2ccccc2)cc1", "IFI": 10.8}, {"compound": "CCOc1ccccc1N1CCN(CCCNC(=O)/C(=C/C=C/c2cc3cc(Cl)c(Cl)cc3[nH]2)OC)CC1", "IFI": 10.8}, {"compound": "CC(C)COc1ccc(Cl)cc1Cc1ccc(-c2nc3ccc(F)cc3[nH]2)o1", "IFI": 15.5}, {"compound": "CNC(=O)c1cnc(Nc2ccc(N3CCN(C)CC3)cc2)nc1Nc1cccc(OC)c1", "IFI": 4.48}, {"compound": "Fc1ccc2[nH]cc(CCNCc3ccc(-c4cccc(-c5nc6ccccc6[nH]5)c4)cc3)c2c1", "IFI": 17.8}, {"compound": "COc1cccc(NC(=O)Nc2ccc(C)c(-c3ccc(C(=O)Nc4ccncc4)cc3)c2)c1", "IFI": 26.8}, {"compound": "COc1cc([N+](=O)[O-])ccc1NC(=O)Nc1ccc(OC(F)(F)F)cc1", "IFI": 18.4}, {"compound": "COc1cc(NCCCNCc2cn(S(=O)(=O)c3ccccc3)c3ccccc23)nc2ccccc12", "IFI": 8.96}, {"compound": "N#Cc1ccc(CNCCCCCCNCc2ccc(C#N)c3ccccc23)c2ccccc12", "IFI": 7.04}, {"compound": "CCn1c(-c2nonc2N)nc2c(-c3cccc(NC(=O)Nc4cccc(OC)c4)c3)ncc(OCCCN)c21", "IFI": 15.6}, {"compound": "CCN(CC)CCOc1ccc(C(O)(C#CC(O)(c2ccc(OCCN(CC)CC)cc2)c2ccc([N+](=O)[O-])cc2)c2ccc([N+](=O)[O-])cc2)cc1", "note": "(centres undefined)", "IFI": 5.84}, {"compound": "CC(C)(C)N1CCC(N(Cc2ccc(-c3ccc(C(F)(F)F)cc3)cc2)C(=O)Cn2c(CCc3cccc(F)c3F)nc(=O)c3cccnc32)CC1", "IFI": 16.7}, {"compound": "Cc1cc(=NN=Cc2ccc(F)cc2)c2cc(F)ccc2[nH]1", "IFI": 2.86}, {"compound": "COc1ccc(COc2cc(NCCCN)nc3ccccc23)cc1", "IFI": 0}, {"compound": "COc1ccc(-n2cc(C(=O)c3cc(Br)ccc3O)cc(C#N)c2=O)cc1Cl", "IFI": 14.8}, {"compound": "OCCN1CCN(Cc2ccc(-c3ccc(-c4nc5cc(F)ccc5[nH]4)cc3)cc2)CC1", "IFI": 8.91}, {"compound": "O=C(Nc1ccc(-c2oc(C(=O)NCCc3cccc(Cl)c3)cc2-c2ccncc2)cc1)Nc1cccc(Cl)c1", "IFI": 2.78}, {"compound": "CC(C)(C(=O)Nc1ccc(N2CCC3(CCCN(CC4CC4)C3)CC2)c(Cl)c1)c1cccc(C(F)(F)F)c1", "IFI": 6.67}, {"compound": "O=C1CCCN1CCCNCc1cccc(-c2cccc(-c3nc4cc(F)ccc4[nH]3)c2)c1", "IFI": 4.85}]}]}
